# Screening data as filed in PubChem.
# Many of the other results were omitted from the sample, so hits are more common in it than they were.
# TTR transcr act: TTR transcription activation, primary screen; hit rate 1.3% among 92,000; activation, % at 16.7 µM; SH-SY5Y TTR promoter Gaussia luciferase, luminescence; 100% = recombinant luciferase protein wells;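 active = activation above the mean of all tested compounds plus 3 SD, cut at about 9.5% in these data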;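 also: cells exposed to compounds for one day before reading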
# TTR inh HuH7: counter-screen for TTR activators: TTR transcription inhibitors in HuH7 cells; shares compounds with TTR transcr act; HuH7 TTR promoter-Gaussia luciferase reporter, luminescence; AID 1117279; hit rate 4% among 1,100; inhibition, % at 16.7 µM;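 active = average inhibition above the solvent-only control wells' mean plus 3 SD, cut at about 15% in these data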;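 also: inhibitors lower well luminescence so higher value means more inhibition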
# TTR act confirm: human TTR transcription activation, confirmation | shares compounds with TTR transcr act | 1,100 tested, under 10 active | SHSY5Y TTR promoter Gaussia luciferase, luminescence; 100% = purified Lucia enzyme wells, no cells | activation, % at 16.7 µM;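 active = mean activation above a set limit taken from the earlier primary screen, cut at about 11% in these data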
# A number is an active result; - = inactive.
SMILES,TTR transcr act,others
CC1CCCCC1NC(=O)Cc1ccc(S(=O)(=O)N2CCOCC2)s1 (centres undefined),-,
O=C(CCS(=O)(=O)c1ccc(Cl)cc1)N1CCN(c2ccc(F)cc2)CC1,-,
COc1ccc(OCc2cc(C(=O)NCc3cccc(C)n3)no2)c(Cl)c1,-,
O=C(c1ccc(Cl)c(S(=O)(=O)N2CCOCC2)c1)N1CCCC1,-,
COc1ccc(C2Nc3ccccc3C(=O)N2Cc2ccccc2)cc1COc1ccc(NC(C)=O)cc1 (centres undefined),-,
CCN1C(=O)[C@@H]2[C@@H](c3ccc(-c4ccc5c(c4)OCO5)cc3)N3CCCC[C@@]3(C(=O)OC)[C@@H]2C1=O,-,
Cc1cc(Cl)ccc1NC(=S)N1CCN(C(=O)c2ccco2)CC1,-,
O=C(O)CSc1cnc2ccccc2n1,-,
COc1ccc(N(CC(=O)NCCc2ccccc2)C(=O)c2csnn2)cc1OC,-,
COC(=O)[C@]12C[C@H](CC(=O)N3CCSCC3)C(=O)N(Cc3ccc(Cl)cc3Cl)C1=C[C@H](C1CCCC1)O[C@@H]2C,-,
COc1ccc(C(=O)NCC(=O)OCC(=O)NCc2cccs2)cc1,-,
COc1ccccc1N1CCN(C(=O)CSc2nc3ccccc3nc2N2CCC(C)CC2)CC1,-,
COc1cccc(-c2csc(NC(=O)Nc3ccccc3)n2)c1,-,
CCOc1ccc(CCNC(=O)c2ccc3[nH]ccc3c2)cc1OCC,-,
O=C(O)CCNS(=O)(=O)c1ccc2ccccc2c1,-,
O=C(Nc1cccc2cccnc12)c1ccccc1Br,-,
O=C(N/N=C/C=C/c1ccccc1)c1cccnc1,-,
CN(C)Cc1n[nH]c(=O)c2ccccc12,26,TTR inh HuH7=-;TTR act confirm=-
COC(=O)[C@]12CCCCC=C1N(Cc1ccc(OC)cc1)C(=O)[C@@H]2CC(=O)NCc1cccc(C(F)(F)F)c1,-,
O=C(NCc1ccccn1)[C@@H]1CCCN1C(=O)[C@@H]1CCCN1C(=O)c1cccc2ccccc12,-,
O=C(CSc1ncnc2nc[nH]c12)c1ccc([N+](=O)[O-])cc1,29,TTR inh HuH7=-;TTR act confirm=-
COCCCNC(=O)C[C@H]1C[C@@]2(C(=O)OC)C(=C[C@H](COCc3ccccc3)O[C@@H]2C)N(Cc2cccc3ccccc23)C1=O,-,
Cc1ccc(CN2CCCCC(NC(=O)c3ccccc3C)C2=O)cc1 (centres undefined),-,
O=C(CC1SC(=O)NC1=O)Nc1ccc(Cl)cc1 (centres undefined),12,TTR inh HuH7=-;TTR act confirm=-
Nc1nc(NCC2CCCO2)nc(Nc2ccc(Cl)cc2)c1[N+](=O)[O-] (centres undefined),-,
SMILES,TTR transcr act,others
C=CC[C@@H]1NN2C(=O)[C@@H](C)[C@@H]3c4ccccc4C=NN3[C@@H]2c2ccccc21,-,
O=C1CC(c2ccc3c(c2)OCO3)N=C2N(Cc3ccc4c(c3)OCO4)C/C(=C/c3ccccc3)N12 (centres undefined),-,
Cc1ccccc1CN1CCCCC(NC(=O)c2ccc(F)cc2F)C1=O (centres undefined),-,
CCCc1cc(=O)c2ccc(OCC(C)=O)cc2o1,-,
O=C(Cn1nc(C(=O)O)c2ccccc2c1=O)Nc1cc(C(F)(F)F)ccc1-n1cncn1,-,
CCC(C)NCCCCOc1ccc(Br)cc1 (centres undefined),10,TTR inh HuH7=-;TTR act confirm=-
COc1cc(OC)cc(C(C)c2ccc(C)cc2)c1 (centres undefined),-,
COc1ccc(-n2nc(C(=O)NCC(=O)Nc3cccc(Cl)c3)c3ccccc3c2=O)cc1OC,-,
C=CCN1C(=O)[C@H](CC(=O)NCc2cccs2)[C@@]2(C(=O)OCC)CCCC=C12,-,
COc1ccc(CC(=O)N2CCN(c3ccc(F)cc3)CC2)cc1,-,
O=C(N/N=C/c1ccc([N+](=O)[O-])o1)C(=O)Nc1ccc(C(=O)O)cc1,-,
CCOC(=O)[C@@]12CCCC=C1N(CCc1ccc(Cl)cc1)C(=O)[C@H]2CC(=O)NCCCCc1ccccc1,-,
COc1ccc(S(=O)(=O)NC(C)C(=O)Nc2ccccc2F)cc1 (centres undefined),-,
CCN(CC(=O)NC(C)C)Cc1nc2sc3c(c2c(=O)[nH]1)CCC3,13,TTR inh HuH7=-;TTR act confirm=-
CCCC1CCC(C(=O)n2nc(N)c3cc4ccc(OC)cc4nc32)CC1 (centres undefined),-,
COC(=O)[C@]12C[C@H](CC(=O)NCCC(C)C)C(=O)N(Cc3ccc(Cl)cc3Cl)C1=C[C@H](COCc1ccccc1)O[C@@H]2C,-,
O=C(OCC#CCSc1nnc(-c2cccc3ccccc23)o1)c1ccc(Cl)c(C(F)(F)F)c1,-,
COC(=O)[C@H](C)NC(=O)[C@@H]1CC=C[C@@H]2CCN(CCc3ccccc3)C(=O)[C@@H]21,-,
COC(=O)c1ccc(Cn2ccc3ccc(-c4ccc5ccn(C(=O)C6CCCCC6)c5c4)cc32)cc1,-,
Cc1cc(NC(=O)C2CCCCC2)ncc1NC(=O)c1ccccn1,14.5,TTR inh HuH7=-;TTR act confirm=-
O=C(CSc1ccc2nnc(-c3ccccn3)n2n1)NCc1ccco1,-,
COC(=O)[C@@]12CCCCC=C1N(CCc1ccc(Cl)cc1)C(=O)[C@H]2CC(=O)NCCc1ccccc1OC,-,
COc1ccc(CN(C)CC(=O)NC(=O)Nc2ccccc2F)cc1,11,TTR inh HuH7=-;TTR act confirm=-
O=C(NC1CCCCC1)OC[C@@H]1CSCCS(=O)(=O)N1,-,
COc1ccc(C(=O)Nc2ccccc2C(=O)O)cc1Cl,78.4,TTR inh HuH7=-;TTR act confirm=-
SMILES,TTR transcr act,others
Cc1cc(C)c2c(N)c(C(=O)Nc3ccccc3Cl)sc2n1,12,TTR inh HuH7=-;TTR act confirm=-
Cn1c2ccccc2c2ncn(Cc3ccco3)c(=O)c21,-,
COP(=O)(CC(=O)OC(C)(C)C)C(CC(C)C)NC(=O)OCc1ccccc1 (centres undefined),-,
CCOC(=O)[C@H]1[C@H]2COc3ccc(Br)cc3[C@@H]2N2C(=O)N(c3ccc(F)cc3)C(=O)[C@@]12C,-,
CCCc1nc2c(s1)CCc1onc(-c3ccc(OC)cc3)c1-2,-,
CCOC(=O)C1CCN(C(=O)C(C)(C)NC(=O)Nc2ccc(C(F)(F)F)cc2Cl)CC1,-,
O=C(NCCc1ccccc1)OCc1cn(Cc2cc(F)ccc2F)nn1,-,
CC(=O)c1ccccc1C(=O)N1CCCC(CCC(=O)N2CCN(c3ccccn3)CC2)C1 (centres undefined),-,
Cc1ccsc1CNC12CC3CC(CC(C3)C1)C2,9.7,TTR inh HuH7=-;TTR act confirm=-
CN1/C(=C/C2CC(=O)N(c3cccc4ccccc34)C2=O)C(C)(C)c2ccccc21 (centres undefined),-,
O=C(OCc1cn(Cc2cc(F)ccc2F)nn1)N1CCOCC1,-,
O=C1Oc2ccccc2C2(O)C3CCCCCC3C12 (centres undefined),13,TTR inh HuH7=-;TTR act confirm=-
N#CC1CCN(c2ncccc2[N+](=O)[O-])CC1,-,
COc1ccccc1-c1coc2c(CN3CCOCC3)c(O)ccc2c1=O,-,
CN(C)NC(=O)c1cccc(Cl)c1,-,
O=[N+]([O-])c1ccc(NC(=S)N2CCN(c3ccc(F)cc3)CC2)cc1,-,
CCC1(C)Cc2ccccc2C(=O)N1 (centres undefined),-,
CCCC1CCC2(CC1)CCC2OC(=S)NCc1cccc(OC)c1 (centres undefined),-,
CCOC(CCNC(=O)c1cn(-c2cccc(C)n2)cn1)OCC,-,
O=C(CN1C(=O)C(=O)N(Cc2ccco2)C1=O)c1c[nH]c2ccccc12,11,TTR inh HuH7=-;TTR act confirm=-
